Screening results deposited in PubChem BioAssay by National Center for Advancing Translational Sciences (NCATS).
Nrf2 inh: inhibitors of Nrf2 signaling; Potency, µM (top dose mostly 46 µM), inactives show top-dose activity change, negative = inhibition, hits mostly inhibitors; 360,000 compounds, 2.1% hits; A549 ARE-Fluc reporter, luciferase luminescence, 18-24 h; also: % is scaled to controls: 0 for no effect and ±100 for the full control effect; nearly all actives have a fitted effect of over 60% in size
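A549 ARE_Fluc cells, 5000/well, 5% FBS OPTI-MEM; compounds in dose-response, 18-24 h at 37 °C/5% CO2; CellTiter-Fluor viability read (Ex 405/Em 525), then BugLite luciferase luminescence = Nrf2 activity.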
Nrf2 activator: activators of Nrf2 (ARE) signaling; AREc32 ARE-luciferase reporter (MCF7-derived line), luminescence, 24 h; Potency, µM (titrated, usually from 46.1 µM), for inactives: at the highest dose activation, hits mostly activators; 410,000 compounds, 0.31% hits; also: % of control where 0% means no effect; nearly all actives have a fitted effect of over 65% in size
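AREc32 cells carrying an ARE-driven firefly luciferase, 1000 cells/well in OPTI-MEM with 5% FBS, dosed after overnight attachment and incubated 24 hr at 37 deg C. Steady-Glo luminescence read after 30 min at RT.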
A549 tox: A549 cytotoxicity, counter-screen for Nrf2 inhibitors; A549 ARE-Fluc cells, CellTiter-Fluor viability, 18-24 h; Potency, µM (doses to about 46 µM), for the others: top-dose activity change, negative = cytotoxicity, usual class: inhibitors; AID 504648; 390,000 compounds, 0.16% hits; also: % is scaled to controls: 0 for no effect and ±100 for the full control effect
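A549 ARE-Fluc cells in 5% FBS OPTI-MEM, 5000 cells/well, rested 2 h then exposed to compounds in concentration-response for 18-24 h at 37 °C. Viability by CellTiter-Fluor fluorescence (Ex 405/Em 525) after 30 min; luciferase luminescence (BugLite, 15 min, RT) read afterwards.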
Rango release inh: inhibition of RanGTP-driven Rango-importin beta dissociation. O95149+P62826. Biochemical FRET Rango-importin beta, RanGTP-induced dissociation. Potency, µM (highest dose often 46.1 µM), without a hit: at the highest dose activity change, negative = inhibition. 340,000 compounds, 0.071% hits; calls by dose curve; also: % of control where 0% means no effect; nearly all actives have a fitted effect of over 45% in size
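Compounds sat 5 min at room temperature with 0.1 uM Rango biosensor plus 0.25 uM importin beta, then FRET pre-read. RanGTP-RCC1 (0.6 uM Ran, 2mM GTP, 0.2 uM RCC1) added for 45 min, and the CFP/YFP post-read measured blocked complex dissociation.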
Rango complex inh: inhibitors of Rango-importin beta complex formation; Potency, µM (top dose mostly 92.2 µM), without a hit: top-dose inhibition of complex formation; AID 540263; 340,000 compounds, 0.031% hits; Rango CFP/YFP FRET sensor + importin beta, 45 min; calls by dose curve;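 also: 0% = DMSO wells and 100% = buffer wells lacking importin beta; nearly all actives have a fitted effect of over 15% in size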
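FRET biosensor (snurportin 1 IBB flanked by EYFP and cerulean), 50 nM, with compound 5 min, then 0.125 microM importin beta in PBS, 1 mM DTT, 0.02% Tween-20, 0.1% BSA. CFP/YFP ratio read after 45 min at room temperature; pre-read flags interference.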
* marks the source's active call; other numbers are inactive results; ? = inconclusive; . = not tested or not shown; [ ] = another dose, or the depositor's remark. An excerpt weighted towards active compounds, which were near 2.3% of everything screened. Unless noted, calls follow the shape of the dose curve; as a rule, active = well fitted curve in the direction sought with a large enough effect; inconclusive = small, poorly fitted or top-dose-only effect, or another doubt; inactive = no such curve, though single readings can be large; an effect the other way counts as inactive or inconclusive. Potency is read from the fitted curve at half-maximal effect.

SMILES | Nrf2 inh | Nrf2 activator | A549 tox | Rango release inh | Rango complex inh
CCC(=O)N1CCc2cc(Br)cc(S(=O)(=O)N3CCC(C(=O)Nc4ccccc4F)CC3)c21 | 13µM* | 0% | 1% | . | .
Cn1c(=O)c([N+](=O)[O-])c(Cl)c2ccccc21 | ? | 9% | 21µM* | 31% | 0%
CCCCNc1ncnc2oc(-c3ccco3)c(-c3ccco3)c12 | 21µM* | . | -14% | . | .
CCOC(=O)c1ccc(NC(=O)CSc2ccc(-c3ccccn3)nn2)cc1 | 21µM* | 8% | -16% | 4% | -4%
Cn1cc(/C=C(\C#N)C(=O)Nc2ccccc2O)c2ccccc21 | 0% | 12% | -27% | 18µM*[inhibitor] | ?
Cc1cc(C)c(-n2c(SCc3nc4ccccc4s3)n[nH]c2=O)c(C)c1 | 16µM* | 0% | -21% | 4% | 3%
Cc1ccc(Cn2c(SCc3ccc(C(=O)N4CCCCCC4)cc3)nc3ccncc32)cc1 | 15µM* | 0% | -14% | . | .
O=C(O)CCCn1c(O)c(C=C2N=c3ccccc3=N2)sc1=S | -14% | 14µM* | ? | -5% | -4%
O=C(Nc1ccccc1F)c1oc2ccccc2c1NC(=O)c1c(F)cccc1F | -7% | 0% | -3% | . | .
CCOc1ccc2ncc(C(=O)c3ccc(OC)cc3)c(N3CCN(CC)CC3)c2c1 | -13% | 6% | 3% | -15% | 0%
CCn1cc(C(=O)Nc2ccc(C(C)C)cc2)c2cc(OC)c(OC)cc2c1=O | 13%[9.27 µM] | 0% | 10% | . | .
O=C(O)c1ccc(/C=N\Nc2ccc(S(=O)(=O)N3CCOCC3)cc2[N+](=O)[O-])cc1 | 3% | 0% | -12% | 0% | 0%
Cc1c(OC(C)C(=O)NCc2ccncc2)ccc2c3c(c(=O)oc12)CCCC3 (centres undefined) | 23µM* | 0% | -1% | 6% | -2%
CCN(CC)c1ccc(NC(=O)Nc2cccc(C(C)=O)c2)cc1 | 15µM* | 5% | -1% | 4% | 2%
O=C(NC1CCCCC1)c1cc2c(cc1Cl)N1CCCCCC1=NS2(=O)=O | -9% | -1% | -2% | 7% | -1%
Cc1ccc(S(=O)(=O)N2CCN(c3nc(-c4ccco4)nc4ccccc34)CC2)cc1 | -21% | . | 1% | . | .
CCn1cc(S(=O)(=O)c2ccc(OC)cc2)c(=O)c2cc(F)c(N3CCC(C)CC3)cc21 | 16µM* | 0% | 0% | . | .
CC1CCN(S(=O)(=O)c2ccc(C(=O)Nc3nnc(C4CC4)o3)cc2)CC1 | 12µM* | -1% | ? | 4% | -2%
CN(C)CCCNc1cc(O)c2ncccc2c1 | 5.2µM* | -4% | 10µM* | -12% | -2%
O=C(C1c2ccccc2Oc2ccccc21)N1CCN(c2ccc(Cl)cc2)CC1 | 26µM* | -1% | ? | -5% | 0%
CC(C(=O)NCc1ccco1)n1ccc2cc(S(=O)(=O)N3CCCCC3)ccc21 (centres undefined) | ? | 2% | 0% | 3% | 0%
O=C1NC(=S)S/C1=C/c1ccc(N2CCOCC2)o1 | 19% | ? | 21µM* | ? | ?
COc1ccccc1CNC(=O)c1ccc2nc(CCc3ccccc3)oc2c1 | . | -1% | 9% | . | .
COc1ccc(NC(=O)c2ccccc2)cc1NS(=O)(=O)c1ccc(F)cc1 | -9% | 0% | 15% | -15% | 0%
O=C(CSc1ccc2ccccc2c1)Nc1ccncc1 | 7.3µM* | 0% | -10%[1.84 µM] | 0% | 1%
COc1cc(NC(=O)c2ncn(-c3ccccc3)n2)cc(OC)c1 | ? | 9% | 0% | . | .
Cc1nc(SCC(=O)N2CCOCC2)c2c3c(sc2n1)CCC3 | ? | 0% | -4% | 2% | -1%
Cc1cc(CNC(=O)COc2ccc(F)cc2F)c2ccccc2n1 | 16µM* | 3% | -6% | -1% | -1%
O=C(/C=C/c1ccccc1Br)c1ccc2c(c1)OCO2 | ? | ? | 8% | -11% | -3%
COc1ccc(NC(=O)Nc2cccc(OCc3cc(=O)n4cccc(C)c4n3)c2)c(OC)c1 | . | 0% | 4% | . | .
